# Experimental data taken from the supplement of paper PMC8253809.
# System: SUDIPGVI (diffuse intrinsic pontine glioma line)
# Assay: growth inhibition (% activity, log2 RLU normalised to DMSO / staurosporine); higher = more growth inhibition
# Conditions: 33 µM
# In short: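 For each approved drug, the growth-inhibition value is the replicate median of per-plate normalised CellTiter-Glo data. Luminescence was log2-transformed and expressed as % activity between solvent and positive control wells. Drugs were applied in triplicate at a single final concentration of about 33 μM for 7 days at 37 °C, 5% CO2 to pHGG cell lines and H9-derived neural stem cells.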
row,Structure (SMILES),growth inhibition [%]
1,Oc1ccc(/C=C/c2cc(O)cc(O)c2)cc1,1.29
2,CN1C2CCCC1CC(NC(=O)c1nn(C)c3ccccc13)C2 (stereo unspecified),1.95
3,CC(C)(C)c1nc(-c2cccc(NS(=O)(=O)c3c(F)cccc3F)c2F)c(-c2ccnc(N)n2)s1,-1.37
4,CC(C)OC(=O)C(C)(C)Oc1ccc(C(=O)c2ccc(Cl)cc2)cc1,2.08
5,CC1CCc2cc(F)cc3c(=O)c(C(=O)O)cn1c23 (stereo unspecified),0.839
6,CC(=O)NC[C@H]1CN(c2ccc(N3CCOCC3)c(F)c2)C(=O)O1,1.21
7,O=C(O)c1ccccc1,-2.88
8,Cc1ccnc2c1NC(=O)c1cccnc1N2C1CC1,0.484
9,Nc1nc2ccc(OC(F)(F)F)cc2s1,2.57
10,CCOC(=O)c1ncn2c1CN(C)C(=O)c1cc(F)ccc1-2,2.57
11,Nc1nccs1,1.08
12,Cn1ccnc1S,-1.6
13,N#C[C@@H]1C[C@@H]2C[C@@H]2N1C(=O)[C@@H](N)C12CC3CC(CC(O)(C3)C1)C2,2.7
14,CC(C)CC(N)=O,-0.151
15,COc1ccccc1OCC(O)COC(N)=O (stereo unspecified),0.561
16,CCCc1cc(=O)[nH]c(=S)[nH]1,0.156
17,CC1(C)O[C@@H]2C[C@H]3[C@@H]4CCC5=CC(=O)C=C[C@]5(C)[C@@]4(F)[C@@H](O)C[C@]3(C)[C@]2(C(=O)CO)O1,1.71
18,CN(C)CCOC(c1ccccc1)c1ccccc1,-3.73
19,CCOC(=O)c1c(CSc2ccccc2)n(C)c2cc(Br)c(O)c(CN(C)C)c12,-8.38
20,CS(=O)(=O)c1ccc(C2=C(c3ccccc3)C(=O)OC2)cc1,-0.628
21,Fc1ccc([C@@H]2CCNC[C@H]2COc2ccc3c(c2)OCO3)cc1,-0.542
